Reference: PubChem BioAssay AID1159580 (chemical genetic matrix, 2015)
Among all 5,500 compounds or so, about 2,000 (36%) were called active. About 18% were inconclusive and are not listed. Rule as the data show it: active = normalized growth mostly below about 0.91 (no sharp cut-off); inconclusive = no clear call, values can overlap the other calls; inactive = mostly above about 0.92. The list shows a part of the results.

Assay: chemical genetic growth profiling, strain panel (AID 1159580);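 also: tested at 20 µM; growth read once vehicle control cultures reached saturation at 30 °C; 1 = growth at the plate median or of vehicle wells; lower values mean less growth of the strain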
Conditions: S. cerevisiae deletion strains, growth OD
[1] = locus YDL101C, strain DUN1, active compounds read low
[2] = locus YHR030C, strain SLT2, active compounds read low

Measured: normalized growth

O=C(c1ccccc1)c1cc(Cl)ccc1NC(=S)Nc1ccc(F)cc1
inactive: locus YAR019C, strain CDC15, active compounds read low 0.984 | locus YBL105C, strain PKC1, active compounds read low 0.992 | locus YBR135W, strain CKS1, active compounds read low 0.99 | locus YBR136W, strain MEC1, active compounds read low 0.987 | locus YBR160W, strain CDC28, active compounds read low 0.998 | locus YDL017W, strain CDC7, active compounds read low 0.996 | locus YDL028C, strain MPS1, active compounds read low 0.994 | [1] 0.996 | locus YDL108W, strain KIN28, active compounds read low 0.985 | locus YDL132W, strain cdc53, active compounds read low 0.992 | locus YDL214C, strain PRR2, active compounds read low 0.968 | locus YDR052C, strain DBF4, active compounds read low 0.994 | locus YDR054C, strain cdc34, active compounds read low 0.994 | locus YDR226W, strain ADK1, active compounds read low 0.993 | locus YDR477W, strain SNF1, active compounds read low 0.982 | locus YER123W, strain YCK3, active compounds read low 0.95 | locus YER133W, strain GLC7, active compounds read low 0.977 | locus YFL009W, strain cdc4, active compounds read low 0.986 | locus YFL029C, strain CAK1, active compounds read low 0.987 | locus YFR003C, strain YPI1, active compounds read low 0.988 | locus YFR019W, strain FAB1, active compounds read low 0.945 | locus YFR028C, strain CDC14, active compounds read low 0.991 | locus YGR040W, strain KSS1, active compounds read low 0.967 | locus YGR052W, strain FMP48, active compounds read low 1.02 | locus YGR092W, strain DBF2, active compounds read low 0.989 | [2] 0.97 | locus YHR079C, strain IRE1, active compounds read low 0.997 | locus YHR082C, strain KSP1, active compounds read low 1.12 | locus YHR205W, strain SCH9, active compounds read low 0.988 | locus YIL147C, strain SLN1, active compounds read low 0.994 | locus YJL095W, strain BCK1, active compounds read low 0.988 | locus YJL128C, strain PBS2, active compounds read low 0.947 | locus YJL157C, strain FAR1, active compounds read low 0.962 | locus YJR016C, strain ILV3, active compounds read low 0.988 | locus YJR066W, strain TOR1 (second series), active compounds read low 0.937 | locus YJR066W, strain TOR1, active compounds read low 1.05 | locus YKL048C, strain ELM1, active compounds read low 0.99 | locus YKL067W, strain YNK1, active compounds read low 0.968 | locus YKL101W, strain HSL1, active compounds read low 0.971 | locus YKL193C, strain SDS22, active compounds read low 0.991 | locus YKL203C, strain TOR2, active compounds read low 1 | locus YLR133W, strain CKI1, active compounds read low 0.983 | locus YLR403W, strain SFP1, active compounds read low 0.974 | locus YML070W, strain DAK1, active compounds read low 0.978 | locus YMR001C, strain CDC5, active compounds read low 0.995 | locus YMR205C, strain PFK2 (second series), active compounds read low 0.977 | locus YMR277W, strain FCP1, active compounds read low 0.976 | locus YNL006W, strain LST8, active compounds read low 0.992 | locus YNL020C, strain ARK1, active compounds read low 0.983 | locus YNL161W, strain CBK1, active compounds read low 0.992 | locus YNL183C, strain NPR1, active compounds read low 1.02 | locus YNL207W, strain RIO2, active compounds read low 0.992 | locus YNL222W, strain SSU72, active compounds read low 0.987 | locus YNL307C, strain MCK1 (second series), active compounds read low 0.968 | locus YOL078W, strain AVO1, active compounds read low 0.999 | locus YOL136C, strain PFK27, active compounds read low 0.969 | locus YOR061W, strain CKA2, active compounds read low 0.973 | locus YOR119C, strain RIO1, active compounds read low 1.05 | locus YOR231W, strain MKK1, active compounds read low 0.994 | locus YOR329C, strain SCD5, active compounds read low 0.993 | locus YPL031C, strain PHO85, active compounds read low 0.969 | locus YPL153C, strain RAD53, active compounds read low 0.988 | locus YPL209C, strain IPL1, active compounds read low 0.993 | locus YPL256C, strain CLN2, active compounds read low 0.985 | locus YPR025C, strain CCL1, active compounds read low 0.99 | locus YPR106W, strain ISR1, active compounds read low 0.997 | locus YPR111W, strain DBF20, active compounds read low 0.963 | strain NNK1, active compounds read low 0.995 | strain TSCII, active compounds read low 0.991
active: locus YLR113W, strain HOG1, active compounds read low 0.858

Cc1c(Cl)cccc1NC(=S)Nc1ccc(Cl)cc1C(=O)c1ccccc1
inactive: locus YAL013W, strain DEP1, active compounds read low 0.999 | locus YBR229C, strain ROT2, active compounds read low 0.991 | locus YCL061C, strain MRC1, active compounds read low 0.985 | [1] 0.993 | locus YDR150W, strain NUM1, active compounds read low 0.987 | locus YEL061C, strain CIN8, active compounds read low 1 | locus YGR078C, strain PAC10, active compounds read low 0.968 | [2] 0.894 | locus YHR087W, strain rtc3, active compounds read low 0.99 | locus YJR043C, strain POL32, active compounds read low 0.989 | locus YJR075W, strain HOC1, active compounds read low 0.971 | locus YLR039C, strain RIC1, active compounds read low 0.907 | locus YLR058C, strain SHM2 (second series), active compounds read low 1.01 | locus YLR085C, strain ARP6, active compounds read low 0.969 | locus YLR262C, strain YPT6, active compounds read low 0.946 | locus YML094W, strain GIM5, active compounds read low 0.98 | locus YMR219W, strain ESC1, active compounds read low 0.991 | locus YMR263W, strain SAP30, active compounds read low 0.993 | locus YMR307W, strain GAS1, active compounds read low 0.924 | locus YNL153C, strain GIM3, active compounds read low 0.984 | locus YNL298W, strain CLA4 (second series), active compounds read low 0.987 | locus YNL322C, strain KRE1, active compounds read low 0.986 | locus YNR030W, strain Alg12, active compounds read low 0.969 | locus YPL055C, strain LGE1, active compounds read low 0.98 | locus YPL241C, strain CIN2, active compounds read low 0.969 | locus YPR135W, strain CTF4, active compounds read low 0.956
